Records with an inconclusive call do not appear. Calls of active or inactive are those of the source. Unless noted, calls follow the shape of the dose curve; as a rule, active = well fitted curve in the direction sought with a large enough effect; inconclusive = small, poorly fitted or top-dose-only effect, or another doubt; inactive = no such curve, though single readings can be large; an effect the other way counts as inactive or inconclusive.
Experiments:
[1] = Cell Viability - BJ (AID 421; calls by dose curve;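 also: potency is read from the fitted curve at half-maximal effect; cells exposed to compound for 40 hours at 37 °C before readout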); details: BJ fibroblast viability, qHTS
Procedure, shortened: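 Normal human BJ foreskin fibroblasts, 1500/well in complete medium, treated 40 hr at 37 °C. Cellular ATP by CellTiter-Glo luminescence; normalized to DMSO and 100 uM tamoxifen, AC50 from Hill fit.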

[2] = Cell Viability - Jurkat (AID 426;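 active = dose-dependent loss of cell ATP signal giving a full or clear fitted curve, ranked by lower potency value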; also: potency is read from the fitted curve at half-maximal effect); details: qHTS
Procedure, shortened: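 qHTS, 1536-well; Jurkat E6-1, 5000 cells/well, complete medium; cpd 40 hr, 37 °C; CellTiter-Glo 20 min RT; luminescence. AC50 by Hill fit.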

[3] = Cell Viability - Hek293 (AID 427;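 active = compounds whose dose-response curve shows a full or clear partial loss of cell viability, called from curve shape rather than a numeric limit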;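 also: potency is read from the fitted curve at half-maximal effect; cells exposed to compound for 40 hours at 37 °C before reading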); details: qHTS
Procedure, shortened: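 HEK293 cells in complete medium were exposed to compound for 40 hr at 37 °C, then cellular ATP was read by CellTiter-Glo luminescence. Data were normalized to DMSO (basal) and 100 uM tamoxifen (100% inhibition), and AC50 came from Hill fits.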

[4] = Cell Viability - HepG2 (AID 433; calls by dose curve;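 also: potency is read from the fitted curve at half-maximal effect; potency for ATP loss meaning cytotoxicity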); details: qHTS
Procedure, shortened: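 HepG2 cells, 1500 per well, treated 40 hr at 37 °C in complete medium; viability from intracellular ATP by CellTiter-Glo luminescence. Normalized to DMSO and 100 uM tamoxifen; AC50 from Hill fit of qHTS concentration-response.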

[5] = Cell Viability - MRC5 (AID 434; calls by dose curve;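 also: potency is read from the fitted curve at half-maximal effect; potency reflects cytotoxicity seen as loss of intracellular ATP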); details: MRC5 lung fibroblast viability, qHTS
Procedure, shortened: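 MRC5 normal human lung fibroblasts, 1500 cells/well, exposed to compound for 40 hr at 37 C. Cellular ATP was read by CellTiter-Glo luminescence; data normalized to DMSO and 100 uM tamoxifen, with AC50 from Hill fits.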

[6] = Cell Viability - SK-N-SH (AID 435; calls by dose curve;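 also: potency is read from the fitted curve at half-maximal effect; compound exposure lasted 40 h at 37 °C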); details: SK-N-SH neuroblastoma cell viability qHTS
Procedure, shortened: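 SK-N-SH neuroblastoma cells (1500/well) treated 40 h at 37 °C in complete medium; viability read as cellular ATP by CellTiter-Glo luminescence. Normalized to DMSO and 100 uM tamoxifen; AC50 from Hill fits of qHTS concentration-response.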

[7] = biological target: Mitogen-activated protein kinase 10 (Mus musculus) (UniProt Q61831); assay: JNK3 AlphaScreen Assay (AID 530; active = well fitted curve in either direction with a large enough effect, not every such curve was filed as active;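 also: kinase came from lysate of stimulated human HepG2 cells; signal reports phosphorylation of biotinylated GST-cJun 1-79 at Ser73 with 10 µM ATP; % is scaled to controls: 0 for no effect and ±100 for the full control effect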)
Procedure, shortened: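 Pre-activated (IL-1β/TNFα) JNK3 in HepG2 lysates phosphorylates biotin-GST-cJun(1-79), 10 uM ATP; anti-phospho-cJun(Ser73) AlphaScreen read at room temperature, pH 7.6 Tris buffer. Compounds pre-incubated 15 min as titrations.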

[8] = Cell Viability - N2a (AID 540); details: N2a mouse neuroblastoma cell viability; activity change, negative = cytotoxicity: at 92.2 µM (top of the series);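 also: plate controls were DMSO alone for no effect and tamoxifen control for full effect; nearly all actives have a fitted effect of over 45% in size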
Procedure, shortened: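 Luminescent ATP signal (CellTiter-Glo, 20 min at room temperature) served as the viability read-out after N2a cells were treated with compounds for 40 hours at 37 °C. Concentration-response data were fitted to the Hill equation for AC50.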

[9] = Cell Viability - NIH 3T3 (AID 541); details: NIH 3T3 cell viability, qHTS; activity change, negative = cytotoxicity: at 92.2 µM (top of the series);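 also: plate controls were DMSO alone for no effect and tamoxifen positive control for full effect; nearly all actives have a fitted effect of over 25% in size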
Procedure, shortened: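 Luminescent ATP signal (CellTiter-Glo) served as the viability read-out after NIH 3T3 cells were exposed to compounds over a concentration range for 40 hr at 37 °C. Hill-equation modelling of concentration-response data gave AC50.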

[10] = Cell Viability - HUV-EC-C (AID 542); also: % is scaled to controls: 0 for no effect and ±100 for the full control effect; nearly all actives have a fitted effect of over 35% in size
Procedure, shortened: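 qHTS cytotoxicity: HUV-EC-C, 1000 cells/well, 5 hr settle, compound 40 hr 37 °C, CellTiter-Glo, luminescence. AC50 via Hill equation.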

[11] = Cell Viability - H-4-II-E (AID 543); also: % is scaled to controls: 0 for no effect and ±100 for the full control effect; nearly all actives have a fitted effect of over 35% in size
Procedure, shortened: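 Luminescent ATP signal (CellTiter-Glo) served as the viability read-out, with cytotoxicity seen as a concentration-dependent ATP drop. Cells were treated for 40 hours in complete medium. AC50 values derive from Hill-equation modelling.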

[12] = Cell Viability - Renal Proximal Tubule (AID 545); details: renal proximal tubule cells viability, primary cells of rat origin; at 91.7 µM (top of the series); also: nearly all actives have a fitted effect of over 40% in size
Procedure, shortened: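 Rat renal proximal tubule primary cells, 1000/well, exposed to compounds for 40 hr at 37 °C in complete medium; cellular ATP read by CellTiter-Glo luminescence. AC50 from concentration-response fitted with standard Hill equation.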

[13] = Cell Viability - Mesenchymal (AID 546); details: mesenchymal cells viability, qHTS; activity change, negative = cytotoxicity: at 91.7 µM (top of the series);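 also: cells exposed to compound for 40 hours before reading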
Procedure, shortened: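 Human kidney mesenchymal cells from normal renal glomeruli, 1000 cells/well, rested 5 hr at 37 °C, then treated 40 hr at 37 °C in complete medium. Cellular ATP read by CellTiter-Glo luminescence; AC50 from Hill-equation fits.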

[14] = Cellular Toxicity (caspase-3) HepG2 (AID 654);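 also: cells exposed to compound for 16 hours before reading; 0% = DMSO alone and 100% = caspase signal from 100 µM tamoxifen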
Procedure, shortened: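 Cells plated 5 hr at 37 °C, compound added, incubated 16 hr at 37 °C. Caspase-Glo 3/7 reagent followed, 20 min at room temperature, then luminescence read. Activation scored as signal increase; AC50 from Hill fit.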

[15] = Cellular Toxicity (caspase-3) Jurkat (AID 655); details: Jurkat caspase-3 activation, luminescence, DMSO = 0%, tamoxifen = 100%; at 92.2 µM (top of the series);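 also: cells exposed to compound for 16 h at 37 °C before reading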
Procedure, shortened: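 Jurkat cells (5000/well) in complete medium exposed 16 h at 37 C; caspase-3/7 activity read by Caspase-Glo luminescence after 20 min at room temperature. Normalized to DMSO and 100 uM tamoxifen; AC50 from Hill fits.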

[16] = Cellular Toxicity (caspase-3) HUV-EC-C (AID 656)
Procedure, shortened: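 HUV-EC-C cells (1000/well) in complete medium, compound-treated 16 h at 37 °C; caspase-3/7 activity read by Caspase-Glo 3/7 luminescence. Normalized to DMSO (basal) and 100 uM tamoxifen (100%); AC50 from Hill-equation concentration-response fits.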

[17] = Cellular Toxicity (caspase-3) SHSY5Y (AID 657)
Procedure, shortened: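 SH-SY5Y human neuroblastoma cells, 1500/well, exposed to compound for 16 hours at 37 °C in complete medium. Caspase-3/7 activity read by Caspase-Glo luminescence after 1 hr at room temperature, normalized to DMSO and 10 uM staurosporine; AC50 from Hill fit.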

[18] = Cellular Toxicity (caspase-3) BJ (AID 658);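 also: 0% = DMSO basal and 100% = 10 µM staurosporine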
Procedure, shortened: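 BJ human foreskin fibroblasts, 1000 cells/well, treated 16 hours at 37 °C in complete medium; caspase 3/7 activity by Caspase-Glo luminescence after 1 hr at room temperature. Normalized to DMSO and 10 uM staurosporine; AC50 from Hill fits.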

[19] = Cellular Toxicity (caspase-3) MRC-5 (AID 659);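 also: 0% = DMSO basal and 100% = 10 µM staurosporine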
Procedure, shortened: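 MRC-5 human normal lung fibroblasts, 1500 cells/well, treated 16 h at 37 °C in complete medium. Caspase 3/7 measured by Caspase-Glo luminescence after 1 h at room temperature. Normalized to DMSO and 10 uM staurosporine; AC50 from Hill fit.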

[20] = Cellular Toxicity (caspase-3) Mesangial (AID 660)
Procedure, shortened: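 Mesangial cells, 1000/well, 5 h settle at 37 °C; compound 16 h, 37 °C; Caspase-Glo 3/7 reagent 20 min RT; luminescence. Norm.: DMSO = 0%, tamoxifen 100 uM = 100%. AC50, Hill fit.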

[21] = Cellular Toxicity (caspase-3) SK-N-SH (AID 661);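 also: 0% = DMSO basal and 100% = 10 µM staurosporine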
Procedure, shortened: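 Human neuroblastoma SK-N-SH, 1500 cells/well, 5 hr pre-incubation, then compound 16 hr, 37 °C. Caspase-Glo 3/7 reagent, 1 hr RT, luminescence. Norm. to DMSO/10 uM staurosporine; Hill-fit AC50.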

[22] = Cellular Toxicity (caspase-3) H-4-II-E (AID 663); details: Potency: caspase-3 activation;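 also: cells exposed to compound for 16 hr before readout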
Procedure, shortened: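 Rat hepatoma H-4-II-E cells (1500/well) plated 5 hr, then exposed to compound titrations for 16 hr at 37 °C. Caspase-Glo 3/7 luminescence read after 20 min at RT; data normalized to DMSO and 100 uM tamoxifen, AC50 from Hill fits.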

[23] = Cellular Toxicity (caspase-3) Hek293 (AID 664);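 also: cells exposed to compound for 16 h at 37 °C before readout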
Procedure, shortened: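 Cells plated, 5 hr at 37 °C; compounds added; 16 hr at 37 °C; Caspase-Glo 3/7 reagent, 20 min RT; luminescence read. Activation expressed relative to DMSO and 100 uM tamoxifen, AC50 by Hill model.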

[24] = Cellular Toxicity (caspase-3) N2a (AID 665);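 also: compound exposure lasted 16 h at 37 °C before readout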
Procedure, shortened: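 N2a cells, 1500/well, 5 h settle at 37 °C; cpd 16 h, 37 °C; Caspase-Glo 3/7, 1 h RT; luminescence. Norm: DMSO = 0, 10 uM staurosporine = 100%. AC50, Hill fit.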

[25] = Cellular Toxicity (caspase-3) NIH 3T3 (AID 666);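 also: caspase signal read after 16 h compound exposure; 0% = DMSO basal and 100% = 100 µM tamoxifen stimulation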
Procedure, shortened: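 Luminescence from aminoluciferin released by caspase-3/7 cleavage of a peptide substrate served as read-out. Mouse fibroblast NIH 3T3 cells were exposed to compounds over a concentration range for 16 hours, and AC50 values came from standard Hill modelling.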

[26] = Cellular Toxicity (caspase-3) Renal Proximal Tubule (AID 667);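 also: cells exposed to compound for 16 hours at 37 °C before detection; 0% = DMSO basal and 100% = 10 µM staurosporine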
Procedure, shortened: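 Freshly isolated primary rat kidney proximal tubule cells, 1000/well, treated 16 hr at 37 °C, then Caspase-Glo 3/7 luminescence after 1 hr. Normalized to DMSO and 10 uM staurosporine; AC50 from Hill fit.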

[27] = Cell Viability - LYMP2-001 (AID 921);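 also: 0% = DMSO only and full inhibition = tetraoctylammonium bromide control wells; nearly all actives have a fitted effect of over 70% in size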
Procedure, shortened: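 Human lymphoblastoid LYMP2-001 cells, 2500 per well, in complete medium, treated 24 h at 37 C. Viability from cellular ATP by CellTiter-Glo luminescence; AC50 from Hill-equation fits of qHTS concentration-response.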

[28] = MultiTox-Fluor Cytotoxicity Assay - LYMP1-001 - Dead Cells (AID 946);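 also: 0% = DMSO and 100% = tetraoctylammonium bromide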
Procedure, shortened: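 LYMP1-001 lymphoblastoid cells (2500/well) treated 16 h at 37 C. Dead-cell protease cleavage of bis-AAF-R110 read at Ex/Em 485/520. Normalized to DMSO and 15 uM tetraoctylammonium bromide; AC50 from Hill fits.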

[29] = MultiTox-Fluor Cytotoxicity Assay - LYMP1-001 - Live Cells (AID 947);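 also: 0% = DMSO only and full inhibition = tetraoctylammonium bromide control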
[30] = Cell Viability - LYMP1-002 - Assay at 16 hr (AID 948);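 also: 0% = DMSO alone and full effect = 92 µM tetraoctylammonium bromide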
Procedure, shortened: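 LYMP1-002 human lymphoblastoid cells, 2500/well, were treated with compounds for 16 hr at 37 C in complete medium. Viability was read as intracellular ATP by CellTiter-Glo luminescence, and AC50 was derived from a Hill fit to concentration-response data.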

[31] = MultiTox-Fluor Cytotoxicity Assay - LYMP1-002 - Live Cells (AID 955); also: % is scaled to controls: 0 for no effect and ±100 for the full control effect
Procedure, shortened: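 Read-out is live-cell protease activity (cell-permeant GF-AFC substrate, fluorescence Ex/Em=405/510), where a decrease indicates acute toxicity. Human lymphoblastoid cells were treated 16 hours at 37 C in a concentration series, and AC50 values came from standard Hill modelling.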

[32] = MultiTox-Fluor Cytotoxicity Assay - LYMP1-003 - Dead Cells (AID 961);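 also: 0% = DMSO and 100% = tetraoctylammonium bromide; nearly all actives have a fitted effect of over 70% in size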
Procedure, shortened: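 LYMP1-003 human lymphoblastoid cells (2500/well) exposed to compound 16 h at 37 C in complete medium; dead-cell protease read with bis-AAF-R110 fluorescence (Ex/Em 485/520) after 60 min at room temperature. Normalized to DMSO and 15 uM tetraoctylammonium bromide; AC50 from Hill fit.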

[33] = MultiTox-Fluor Cytotoxicity Assay - LYMP1-003 - Live Cells (AID 962);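 also: 0% = DMSO only and full loss = 92 µM tetraoctylammonium bromide; cytotoxic hits lower the live-cell protease signal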
Procedure, shortened: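 qHTS, 1536-well; 2500 cells/well LYMP1-003; 5 hr 37 C settle; cpd 16 hr 37 C; MultiTox-Fluor reagent 60 min RT; live-cell protease fluor. 405/510; Hill-fit AC50; tetraoctylammonium bromide pos. ctrl.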

[34] = Cell Viability - LYMP1-003 - Assay at 24 hr (AID 963);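 also: plate controls were DMSO only for no effect and tetraoctylammonium bromide positive control for full effect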
Procedure, shortened: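 Cells seeded at 2500/well, 5 hr at 37 C; compounds added; 24 hr at 37 C; CellTiter-Glo added, 30 min room temperature; luminescence read. Decrease in ATP taken as cytotoxicity, AC50 from Hill modelling.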

[35] = Cell Viability - LYMP1-003 - Assay at 40 hr (AID 964); also: % is scaled to controls: 0 for no effect and ±100 for the full control effect; nearly all actives have a fitted effect of over 60% in size
Procedure, shortened: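 Cells were seeded at 2500 per well and incubated 5 hr at 37 C. Compounds were added across a concentration series and left 40 hr at 37 C. CellTiter-Glo was added for 30 min at room temperature before luminescence reading.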

[36] = Cell Viability - LYMP2-003 (AID 965);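 also: cells exposed to compounds for 24 h before reading; 0% = DMSO only and full effect = 92 µM tetraoctylammonium bromide; nearly all actives have a fitted effect of over 50% in size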
Procedure, shortened: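 Human lymphoblastoid LYMP2-003 cells, 2500/well, exposed to compounds for 24 h at 37 C in complete medium. Viability read as intracellular ATP by CellTiter-Glo luminescence; AC50 from Hill-equation fits of qHTS concentration-response data.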

[37] = Cell Viability - LYMP2-004 (AID 966);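 also: plate controls were DMSO only for no effect and tetraoctylammonium bromide control for full effect; nearly all actives have a fitted effect of over 65% in size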
Procedure, shortened: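 Cells seeded 2500/well, rested 5 hr at 37 C, dosed across a concentration series, incubated 24 hr at 37 C, then CellTiter-Glo added for 30 min at room temperature and luminescence read. Hill fitting gave AC50.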

C[C@H](CCC(=O)O)[C@H]1CC[C@H]2[C@@H]3CC[C@@H]4C[C@H](O)CC[C@]4(C)[C@H]3CC[C@]12C
inactive: Potency [1] > 92 µM | Potency [2] > 92 µM | Potency [3] > 92 µM | Potency [4] > 92 µM | Potency [5] > 92 µM | Potency [6] > 92 µM | Potency [7] | activity change, negative = cytotoxicity [8] 2.31% | Potency [9] | outcome [10] | Potency [11] | activity change, negative = cytotoxicity [12] -4.96% | activity change, negative = cytotoxicity [13] 15.4% | outcome [14] | caspase-3 activation [15] -0.354% | outcome [16] | outcome [17] | outcome [18] | outcome [19] | outcome [20] | outcome [21] | Potency [22] | outcome [23] | outcome [24] | outcome [25] | outcome [26] | Potency [27] | Potency [28] | Potency [29] | Potency [30] | Potency [31] | Potency [32] | Potency [33] | Potency [34] | Potency [35] | Potency [36] | Potency [37]
